How the values were obtained:
Assay in all cases: PBM binding z-score (relative to random genomic background probes); higher = stronger binding; sequences stand for … in GC…GCGATTGACAGCGTAGAATGAAGG
[1] = system: RARb homodimer (NR concentration 270 nM)
How it was run: (§1)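 Custom Agilent 4×180K protein-binding microarrays carried double-stranded probes. Their 34-nt variable regions held direct-repeat seeds, single-nucleotide variants, half-site ablations and random human genomic background sequences. Arrays were incubated 1 h with ligand-free nuclear receptor dimers in PBS pH 7.4, 2% milk, 0.02% Triton X-100, 1 mM DTT, 0.2 mg/mL BSA and 0.4 mg/ml salmon testes DNA. Antibodies against each partner (one per run) detected binding, and scanned fluorescence was regression-normalized. Binding z-scores use random background probes as reference.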

[2] = system: RARg:RXRa (NR concentration 270 nM, RXRa partner concentration 90 nM)
How it was run: as §1

[3] = system: RARg homodimer (NR concentration 270 nM)
How it was run: as §1

[4] = system: RXRa DBDmut IVT, anti-RXR (DBD mutation: RXRa K156A/R161A, NR concentration 90 nM)
How it was run: as §1

[5] = system: RXRa homodimer (NR concentration 180 nM)
How it was run: as §1

[6] = system: THRa:RXRa (NR concentration 90 nM, RXRa partner concentration 90 nM)
How it was run: as §1

[7] = system: THRa homodimer (NR concentration 90 nM)
How it was run: as §1

[8] = system: VDR:RXRa (NR concentration 270 nM, RXRa partner concentration 90 nM)
How it was run: as §1

[9] = system: VDR homodimer (NR concentration 270 nM)
How it was run: as §1

Sequence | PBM binding z-score [1] | PBM binding z-score [2] | PBM binding z-score [3] | PBM binding z-score [4] | PBM binding z-score [5] | PBM binding z-score [6] | PBM binding z-score [7] | PBM binding z-score [8] | PBM binding z-score [9]
TCTGCTAGGTCAACGATGGTCAGCTACTCTGCTA | 3.48 | 4.25 | 5.24 | 0.833 | 2.64 | 3.04 | 0.776 | 1.68 | -0.337
GCGACTGGGGCAAATCAGGTTACCATAAGGTTGG | 1.4 | 0.714 | 0.619 | -0.00232 | 0.576 | 4.22 | 0.742 | 0.324 | -0.198
TTTACAGGGTCAAAGGCCAGAGTACGAATGTCGA | 3.46 | 5.91 | 5.11 | 3.13 | 6.94 | 3.63 | 0.893 | 4.79 | 2.97
TATATAGGGTCAAAGGCCAGAGTACGAATGTCGA | 3.73 | 5.52 | 5.07 | 3.21 | 6.74 | 3.92 | 1.41 | 4.75 | 2.45
GGAACCAGGGCAAAGTTGATAGCATCTGTCGACG | 1.67 | 1.34 | 1.41 | 1.03 | 1.12 | 1.18 | 0.549 | 0.607 | 0.747
TCGAGTCGGTTAGTCGGGGCATTCAGCCAACATA | -0.0359 | -0.443 | -0.657 | 0.05 | -0.48 | 0.291 | -0.232 | 0.217 | 0.101
AGAATGAGGTTATACGTATATCAGGGAAGAAAGT | 0.94 | 1.77 | 1.35 | 1.42 | 2.34 | 2.5 | 0.645 | 1.69 | 0.832
CGAACTAGGTCATCCAGGACAGCGAATACATTGA | 3 | 3.97 | 4.81 | 2.19 | 2.73 | 3.84 | 2.24 | 4.63 | 1.93
AGCCAAAGTTCAGGACGAGGTAACGTAAAGCACG | 3.29 | 4.54 | 4.18 | 2.63 | 3.05 | 3.87 | 1.74 | 2.71 | 1.79
CAAACTAGGGCAAAGGTCAAAGTCGAGCCAACCA | 4.68 | 7.57 | 6.04 | 2.02 | 8.18 | 3.87 | 0.591 | 5.41 | 2.25
CAGCCTAGGTCAGGGCCAGTATTGGAGGAACGTT | 2.67 | 2.91 | 3.91 | -0.14 | 1.62 | 2 | 0.259 | -0.0862 | -0.444
CCTAGTTGGTCAAGGTCGCACACGCTATAGGTAC | 2.39 | 1.87 | 2.27 | 0.634 | 1.83 | 2.64 | 1.75 | 1.75 | 2.3
TCATATAGGTAAAGGTGAAAGTCGAACGATATGA | 1.71 | 1.65 | 1.43 | 0.845 | 2.33 | 1.38 | -0.106 | 0.971 | 0.236
ACTATTAGTTGAGACGGGGGCAACCGATAGGTTG | 1.92 | 2.03 | 1.77 | 1.55 | 1.42 | 3.01 | 1.12 | 2.71 | 1.98
CCTAGCAGACCAGGGTCACTCAAGCATTTCGCTT | 2.68 | 2.86 | 1.84 | 0.63 | 3.24 | 2.75 | 0.798 | 2.69 | 1.37
CCTCGGAGGACAACAGGTGGTCAGAGCTGCCAGA | 0.83 | 0.693 | 1.32 | -0.142 | -0.432 | 0.397 | -0.269 | -0.645 | -0.187
GCTATTAGTTGAAAGGGCTACCGAATGATTCTCG | 0.228 | -0.023 | 0.197 | 0.703 | 0.0628 | -0.589 | -0.623 | -0.406 | -0.485
CCTGCTAGGTCATCGTCAGCTAATCTACAGTATG | 3.08 | 4.09 | 5.07 | 2.37 | 3.06 | 2.92 | 1.19 | 1.87 | 0.596
CCTACTGGGCCACGCAAGGTCATTGATTCAGTGA | 3.66 | 3.09 | 2.61 | 0.396 | 2.62 | 4.54 | 2.64 | 3.62 | 2.93
CCTTACGGGTCACTCCAGGTTATAGTATCGGAGT | 3.16 | 4.38 | 4.25 | 1.55 | 4.67 | 5.23 | 0.63 | 4.39 | 1.7
GGAACGAGGGCAAGTGGATAGCAGAGTTTGATGG | 1.59 | 1.62 | 2.03 | 1.93 | 0.87 | 1.1 | -0.000164 | 0.391 | 1.39
GCGACTGGGGCATCAGCAGGTTACTATAACTTAA | 0.782 | 0.807 | 0.379 | 0.136 | 0.331 | 0.816 | 0.104 | 0.0645 | 0.0737
ACTATTTGTTGAGACGAGGGCAACCGATAGGTTG | 1.14 | 0.614 | 0.897 | 0.884 | 0.414 | 1.21 | 0.711 | 0.711 | 1.3
CCTATTAGTTGACCATAACGGCAACCGAAGCTCG | 1.01 | 0.618 | 0.817 | 0.595 | 0.625 | 0.388 | 0.93 | 0.7 | 1.08
CATACAGGGTCAGCTAGGGCAGAGTAGGGACGGC | 3.44 | 4.4 | 4.87 | 1.33 | 4.24 | 3.69 | 0.984 | 4.55 | 2.1
CGAACTAGGTCAGAACAGGAGAGTGAAGGATGAT | 1.69 | 2.51 | 3.2 | 0.692 | 1.23 | 1.72 | 0.0817 | 0.035 | 0.129

Source: the supplement of paper PMC6555819
